Holding throughout (conditions): compound concentration in added solution (µM; 5 µl added to 20 µl cells): 10; 18 h
Test [1] has as its system A431. Kind of test: LBPA endosome anti-LBPA integrated intensity (sum per cell), Z-score; higher = more LBPA staining. The gist of the method: (§1)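 Z-scores normalised in AcuityXpress are given for per-cell integrated LBPA or filipin intensity, measured whole-cell or within LBPA endosomes by MetaXpress segmentation. Cells (HeLa MZ or A431, 3,500 per well in 20 µl) were seeded onto 5 µl of 10 µM compound solution in duplicate 384-well imaging plates and fixed in 4% PFA after 18 h.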

The test system of test [2] is HeLa MZ. Described as above. The gist of the method:
as §1

Test [3] relates to A431. In words: whole-cell filipin (free cholesterol) integrated intensity, Z-score; higher = more cholesterol staining. The gist of the method:
as §1

Test [4] relates to HeLa MZ. The test is described as above. Put shortly:
as §1

Test [5] has as its system A431. Kind of test: filipin (cholesterol) integrated intensity within LBPA endosomes, Z-score; higher = more cholesterol in LBPA endosomes. The gist of the method:
as §1

Test [6] has as its system HeLa MZ. The test is described as above. Put shortly:
as §1

Molecules are shown by their SMILES. Counter-ions that a name gives are not always drawn.

Regarding `Cc1onc(-c2ccccc2)c1C(=O)N[C@@H]1C(=O)N2[C@@H]1SC(C)(C)[C@@H]2C(=O)O` [Oxacillin sodium], the “LBPA endosome anti-LBPA integrated intensity (z-score)” value is -0.391 in test [1] and 0.32 in test [2]. Further, the entries for the “whole-cell filipin (z-score)” value in test [3] and in test [4] were -0.277 and -0.0335, respectively. Besides, the “filipin (z-score)” value in test [5] is -0.382; in test [6] it was -0.445.

`Cc1cccc(C)c1NC(=O)CN1CCN(CCCC(c2ccc(F)cc2)c2ccc(F)cc2)CC1` [Lidoflazine]: the “LBPA endosome anti-LBPA integrated intensity (z-score)” value in test [1] turned out to be 3.2; in test [2], 1.66. Also, the figures for the “whole-cell filipin (z-score)” value in test [3] and in test [4] were 1.3 and 0.566, respectively. Besides, the “filipin (z-score)” value in test [5] was determined as 2.57; in test [6], 2.52.

`N=C(N)NC(=O)c1nc(Cl)c(N)nc1N` [Amiloride hydrochloride dihydrate]: the “LBPA endosome anti-LBPA integrated intensity (z-score)” value in test [1] was -0.438; in test [2], -0.561. Also, the “whole-cell filipin (z-score)” value was -0.785 in test [3] and -0.475 in test [4]. Further, the “filipin (z-score)” value in test [5] is -0.486; in test [6] it was -0.551.

As for `CC[N+](C)(CC)CCOC(=O)C1c2ccccc2Oc2ccccc21` [Methantheline bromide], the “LBPA endosome anti-LBPA integrated intensity (z-score)” value is -0.356 in test [1] and -0.164 in test [2]. Further, the “whole-cell filipin (z-score)” value in test [3] was -0.155; in test [4] it was -0.214. Also, the “filipin (z-score)” value in test [5] was -0.359; in test [6], -0.379.

Consider `CC[C@@H](CO)NCCN[C@@H](CC)CO` [Ethambutol dihydrochloride], for which the “LBPA endosome anti-LBPA integrated intensity (z-score)” value was -0.297 in test [1] and -0.0372 in test [2]. For the same molecule, the results for the “whole-cell filipin (z-score)” value in test [3] and in test [4] were -0.506 and -0.399, respectively. Further, the “filipin (z-score)” value in test [5] is -0.429; in test [6] it was -0.483.

As for `CC1CC(OC(=O)c2ccccc2O)CC(C)(C)C1` (configuration not stated) [Homosalate], the “LBPA endosome anti-LBPA integrated intensity (z-score)” value in test [1] was -0.265; in test [2] it was -0.48. Besides, the entries for the “whole-cell filipin (z-score)” value in test [3] and in test [4] were -0.0483 and 0.0325, respectively. Moreover, the “filipin (z-score)” value in test [5] is -0.434; in test [6] it was -0.566.

`COc1cc([S+](C)[O-])ccc1-c1nc2cccnc2[nH]1` (configuration not stated) [Sulmazole]: the figures for the “LBPA endosome anti-LBPA integrated intensity (z-score)” value in test [1] and in test [2] were -0.64 and -1.23, respectively. For the same molecule, the “whole-cell filipin (z-score)” value was -0.818 in test [3] and -0.362 in test [4]. Further, the “filipin (z-score)” value in test [5] was -0.483; in test [6], -0.399.

In the case of `CN1C(=O)CC(c2ccccc2)C1=O` (configuration not stated) [Phensuximide], the “LBPA endosome anti-LBPA integrated intensity (z-score)” value in test [1] was -0.488; in test [2], -0.914. For the same molecule, the “whole-cell filipin (z-score)” value in test [3] is -0.489; in test [4], -0.774. The “filipin (z-score)” value in test [5] is -0.376; in test [6], -0.653.

As to `CNC(C)CCC=C(C)C` (configuration not stated) [Isometheptene mucate], the “LBPA endosome anti-LBPA integrated intensity (z-score)” value in test [1] was -0.484; in test [2], -0.292. Besides, the figures for the “whole-cell filipin (z-score)” value in test [3] and in test [4] were 0.117 and -0.234, respectively. In addition, the “filipin (z-score)” value in test [5] was -0.458; in test [6], -0.578.

Take `O=C(CCCCC(=O)Nc1c(I)cc(I)c(C(=O)O)c1I)Nc1c(I)cc(I)c(C(=O)O)c1I` [Iodipamide]: the “LBPA endosome anti-LBPA integrated intensity (z-score)” value in test [1] was -0.326; in test [2], -0.366. The “whole-cell filipin (z-score)” value in test [3] was -0.456; in test [4], -0.377. The “filipin (z-score)” value in test [5] was -0.385; in test [6], -0.472.

For `C#Cc1cccc(Nc2ncnc3cc(OCCOC)c(OCCOC)cc23)c1` [Erlotinib], the “LBPA endosome anti-LBPA integrated intensity (z-score)” value in test [1] came to 1.24; in test [2] it was 2.03. The “whole-cell filipin (z-score)” value in test [3] is -0.02; in test [4], 0.532. In addition, the “filipin (z-score)” value in test [5] amounted to 0.124; in test [6], 0.831.

For `CN(C)CCOC1=Cc2ccccc2Sc2ccc(Cl)cc21` [Zotepine], the “LBPA endosome anti-LBPA integrated intensity (z-score)” value in test [1] worked out at 3.49; in test [2] it was 1.41. Further, the “whole-cell filipin (z-score)” value in test [3] is 1.18; in test [4], -0.352. The “filipin (z-score)” value in test [5] came out at 3.08; in test [6], 1.71.

The values above are taken from the supplement of paper PMC6607015.
